{
  "source": "PubChem BioAssay (NCI)",
  "test_in_all_cases": "NCI-60 one-dose screen, 48 h (100 = growth as untreated, 0 = no growth, -100 = all killed)",
  "settings_in_all_cases": "10 µM unless noted",
  "key": {"T-47D breast": {"system": "T-47D breast"}, "MDA-MB-435 melanoma": {"system": "MDA-MB-435 melanoma"}, "HCT-116 colon": {"system": "HCT-116 colon"}, "HCC-2998 colon": {"system": "HCC-2998 colon"}, "KM12 colon": {"system": "KM12 colon"}, "BT-549 breast": {"system": "BT-549 breast"}, "SW-620 colon": {"system": "SW-620 colon"}, "MCF7 breast": {"system": "MCF7 breast"}},
  "note": "The panel holds about 83,000 compounds, 20% with a hit somewhere; the sample as a whole holds those more often.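 Single-dose data. Exposure time 48 hours. Values below 10 considered active.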 Calls of active or inactive are those of the source.",
  "data": [
    {"smiles": "CCN(CC)c1ccc2nc3ccc(N=Nc4ccc(O)cc4)cc3[n+](-c3ccccc3)c2c1", "values": [
      {"measurement": "growth", "setting": "T-47D breast", "result": "32.7% (inactive)"},
      {"measurement": "growth", "setting": "MDA-MB-435 melanoma", "result": "48.6% (inactive)"},
      {"measurement": "growth", "setting": "HCT-116 colon", "result": "8.46% (active)"},
      {"measurement": "growth", "setting": "HCC-2998 colon", "result": "62.8% (inactive)"},
      {"measurement": "growth", "setting": "KM12 colon", "result": "34.8% (inactive)"}
    ]},
    {"smiles": "C/C(CCC(=O)O)=N/Nc1ccc([N+](=O)[O-])cc1", "values": [
      {"measurement": "growth", "setting": "BT-549 breast", "result": "89.1% (inactive)"},
      {"measurement": "growth", "setting": "MDA-MB-435 melanoma", "result": "38.6% (inactive)"},
      {"measurement": "growth", "setting": "SW-620 colon", "result": "72.6% (inactive)"},
      {"measurement": "growth", "setting": "MCF7 breast", "result": "65.2% (inactive)"},
      {"measurement": "growth", "setting": "HCT-116 colon", "result": "56.8% (inactive)"},
      {"measurement": "growth", "setting": "HCC-2998 colon", "result": "59.9% (inactive)"},
      {"measurement": "growth", "setting": "KM12 colon", "result": "27.1% (inactive)"}
    ]},
    {"smiles": "Cc1nc(N)sc1C(=O)NCCO", "values": [
      {"measurement": "growth", "setting": "T-47D breast", "result": "106% (inactive)"},
      {"measurement": "growth", "setting": "MDA-MB-435 melanoma", "result": "128% (inactive)"},
      {"measurement": "growth", "setting": "MCF7 breast", "result": "98.2% (inactive)"},
      {"measurement": "growth", "setting": "HCT-116 colon", "result": "99.6% (inactive)"},
      {"measurement": "growth", "setting": "HCC-2998 colon", "result": "168% (inactive)"},
      {"measurement": "growth", "setting": "KM12 colon", "result": "102% (inactive)"}
    ]},
    {"smiles": "C/C(=N\\Nc1ccc(Cl)cn1)c1ccccn1", "values": [
      {"measurement": "growth", "setting": "BT-549 breast", "result": "9.46% (active)"},
      {"measurement": "growth", "setting": "MDA-MB-435 melanoma", "result": "26.4% (inactive)"},
      {"measurement": "growth", "setting": "SW-620 colon", "result": "27% (inactive)"},
      {"measurement": "growth", "setting": "MCF7 breast", "result": "3.89% (active)"},
      {"measurement": "growth", "setting": "HCT-116 colon", "result": "1.21% (active)"},
      {"measurement": "growth", "setting": "HCC-2998 colon", "result": "27% (inactive)"},
      {"measurement": "growth", "setting": "KM12 colon", "result": "20% (inactive)"}
    ]},
    {"smiles": "O=Nc1ccc(O)c2ccccc12", "values": [
      {"measurement": "growth", "setting": "T-47D breast", "result": "-9.85% (active)"},
      {"measurement": "growth", "setting": "MDA-MB-435 melanoma", "result": "-63.8% (active)"},
      {"measurement": "growth", "setting": "SW-620 colon", "result": "12.1% (inactive)"},
      {"measurement": "growth", "setting": "HCT-116 colon", "result": "0.195% (active)"},
      {"measurement": "growth", "setting": "HCC-2998 colon", "result": "68.4% (inactive)"},
      {"measurement": "growth", "setting": "KM12 colon", "result": "14% (inactive)"}
    ]},
    {"smiles": "COc1cc(-c2nn(-c3ccc(NC(=O)c4cc(Cl)cc(Cl)c4)cc3)cc2-c2ccncc2)ccc1Cl", "values": [
      {"measurement": "growth", "setting": "T-47D breast", "result": "79.8% (inactive)"},
      {"measurement": "growth", "setting": "MDA-MB-435 melanoma", "result": "84.1% (inactive)"},
      {"measurement": "growth", "setting": "SW-620 colon", "result": "77.2% (inactive)"},
      {"measurement": "growth", "setting": "MCF7 breast", "result": "78% (inactive)"},
      {"measurement": "growth", "setting": "HCC-2998 colon", "result": "62.2% (inactive)"},
      {"measurement": "growth", "setting": "KM12 colon", "result": "38.7% (inactive)"}
    ]},
    {"smiles": "CC(=O)Nc1nc(C)c(C(=O)N/N=C/N2CCOCC2)s1", "values": [
      {"measurement": "growth", "setting": "T-47D breast", "result": "102% (inactive)"},
      {"measurement": "growth", "setting": "MDA-MB-435 melanoma", "result": "127% (inactive)"},
      {"measurement": "growth", "setting": "MCF7 breast", "result": "98.6% (inactive)"},
      {"measurement": "growth", "setting": "HCT-116 colon", "result": "93.8% (inactive)"},
      {"measurement": "growth", "setting": "HCC-2998 colon", "result": "157% (inactive)"},
      {"measurement": "growth", "setting": "KM12 colon", "result": "105% (inactive)"}
    ]},
    {"smiles": "COc1ccc2cn3c4ccc(O)cc4[nH]c(=O)c3c2c1", "values": [
      {"measurement": "growth", "setting": "T-47D breast", "result": "33.9% (inactive)"},
      {"measurement": "growth", "setting": "MDA-MB-435 melanoma", "result": "-37.7% (active)"},
      {"measurement": "growth", "setting": "SW-620 colon", "result": "11.3% (inactive)"},
      {"measurement": "growth", "setting": "HCT-116 colon", "result": "10.6% (inactive)"},
      {"measurement": "growth", "setting": "HCC-2998 colon", "result": "19.3% (inactive)"},
      {"measurement": "growth", "setting": "KM12 colon", "result": "11.9% (inactive)"}
    ]},
    {"smiles": "O=C(c1ccccc1)c1ccccc1-c1ccccc1", "values": [
      {"measurement": "growth", "setting": "T-47D breast", "result": "27% (inactive)"},
      {"measurement": "growth", "setting": "MDA-MB-435 melanoma", "result": "-22.2% (active)"},
      {"measurement": "growth", "setting": "SW-620 colon", "result": "15.8% (inactive)"},
      {"measurement": "growth", "setting": "HCT-116 colon", "result": "14% (inactive)"},
      {"measurement": "growth", "setting": "HCC-2998 colon", "result": "47.1% (inactive)"},
      {"measurement": "growth", "setting": "KM12 colon", "result": "29.5% (inactive)"}
    ]},
    {"smiles": "CC(=O)NNC(=O)c1sc(NC(C)=O)nc1C", "values": [
      {"measurement": "growth", "setting": "T-47D breast", "result": "76.5% (inactive)"},
      {"measurement": "growth", "setting": "MDA-MB-435 melanoma", "result": "110% (inactive)"},
      {"measurement": "growth", "setting": "SW-620 colon", "result": "96.9% (inactive)"},
      {"measurement": "growth", "setting": "HCT-116 colon", "result": "90.5% (inactive)"},
      {"measurement": "growth", "setting": "HCC-2998 colon", "result": "73.8% (inactive)"},
      {"measurement": "growth", "setting": "KM12 colon", "result": "105% (inactive)"}
    ]},
    {"smiles": "CCCCCCCCCc1cc[n+](CC(=O)c2ccc([N+](=O)[O-])cc2)cc1", "values": [
      {"measurement": "growth", "setting": "T-47D breast", "result": "22.2% (inactive)"},
      {"measurement": "growth", "setting": "MDA-MB-435 melanoma", "result": "-20.8% (active)"},
      {"measurement": "growth", "setting": "MCF7 breast", "result": "-41.3% (active)"},
      {"measurement": "growth", "setting": "HCT-116 colon", "result": "-34.5% (active)"},
      {"measurement": "growth", "setting": "HCC-2998 colon", "result": "-76.3% (active)"},
      {"measurement": "growth", "setting": "KM12 colon", "result": "-31.5% (active)"}
    ]},
    {"smiles": "COC(=O)Nc1nc2ccc(C(=O)c3ccccc3N(C)C3COC3)cc2[nH]1", "values": [
      {"measurement": "growth", "setting": "BT-549 breast", "result": "60.4% (inactive)"},
      {"measurement": "growth", "setting": "MDA-MB-435 melanoma", "result": "-42.1% (active)"},
      {"measurement": "growth", "setting": "SW-620 colon", "result": "14.9% (inactive)"},
      {"measurement": "growth", "setting": "MCF7 breast", "result": "19% (inactive)"},
      {"measurement": "growth", "setting": "HCT-116 colon", "result": "30.4% (inactive)"},
      {"measurement": "growth", "setting": "HCC-2998 colon", "result": "67.2% (inactive)"},
      {"measurement": "growth", "setting": "KM12 colon", "result": "17% (inactive)"}
    ]},
    {"smiles": "Brc1ccc(-c2nc3ccccc3s2)cc1", "values": [
      {"measurement": "growth", "setting": "BT-549 breast", "result": "101% (inactive)"},
      {"measurement": "growth", "setting": "MDA-MB-435 melanoma", "result": "105% (inactive)"},
      {"measurement": "growth", "setting": "SW-620 colon", "result": "94.5% (inactive)"},
      {"measurement": "growth", "setting": "MCF7 breast", "result": "58.7% (inactive)"},
      {"measurement": "growth", "setting": "HCT-116 colon", "result": "89.4% (inactive)"},
      {"measurement": "growth", "setting": "HCC-2998 colon", "result": "110% (inactive)"},
      {"measurement": "growth", "setting": "KM12 colon", "result": "97.3% (inactive)"}
    ]},
    {"smiles": "COc1ccccc1C(=O)Nc1cccc(-c2cc(=O)c3c(OC)c(OC)c(OC)cc3o2)c1", "values": [
      {"measurement": "growth", "setting": "BT-549 breast", "result": "45.9% (inactive)"},
      {"measurement": "growth", "setting": "MDA-MB-435 melanoma", "result": "43.5% (inactive)"},
      {"measurement": "growth", "setting": "SW-620 colon", "result": "63.4% (inactive)"},
      {"measurement": "growth", "setting": "MCF7 breast", "result": "53.4% (inactive)"},
      {"measurement": "growth", "setting": "HCT-116 colon", "result": "36.7% (inactive)"},
      {"measurement": "growth", "setting": "HCC-2998 colon", "result": "67.8% (inactive)"},
      {"measurement": "growth", "setting": "KM12 colon", "result": "38.4% (inactive)"}
    ]}
  ]
}
